Reference: PubChem BioAssay (NCATS)
Records with an inconclusive call do not appear. Calls of active or inactive are those of the source. The call rests on the fitted dose curve; in most records, active means well fitted curve in the direction sought with a large enough effect; inconclusive means small, poorly fitted or top-dose-only effect, or another doubt; inactive means no such curve, though single readings can be large; an effect the other way counts as inactive or inconclusive.

How the values were obtained:
[1] = qHTS of pediatric cancer cell lines to identify multiple opportunities for drug repurposing: Primary screen for A673 cells (AID 1347092); further: on the % scale 0 is the no-effect control and ±100 the full control effect; nearly all actives have a fitted effect of over 45% in size
How it was run: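 Titration-based qHTS on A673 cells: MIPE compounds spanned 11 points (0.78 nM to 46 µM final), NPC compounds 8 points (0.59 nM to 46 µM final). Viability after 48 h was measured by ATP luminescence.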

[2] = qHTS of pediatric cancer cell lines to identify multiple opportunities for drug repurposing: Primary screen for SK-N-MC cells (AID 1347093);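 further: series mostly up to about 46 µM; plate controls were DMSO neutral control for no effect and bortezomib for full effect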
How it was run: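 Metabolically active cells were quantified by ATP-dependent luminescence (CellTiter-Glo, 15 min at room temperature) following 48 h treatment. Cells had been plated at 500-1,000 per well and settled for 5 h beforehand.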

[3] = qHTS of pediatric cancer cell lines to identify multiple opportunities for drug repurposing: Primary screen for BT-37 cells (AID 1347094);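 further: series mostly up to about 57 µM; plate controls were DMSO for no effect and bortezomib for full effect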
How it was run: (§1)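 Viability was measured as metabolically active cells after 48 hours of treatment, read by CellTiter-Glo luminescence. Compounds were tested at multiple final concentrations, giving concentration-response curves.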

[4] = qHTS of pediatric cancer cell lines to identify multiple opportunities for drug repurposing: Primary screen for NB-EBc1 cells (AID 1347095);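 further: plate controls were DMSO neutral control for no effect and bortezomib for full effect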
How it was run: as §1

[5] = qHTS of pediatric cancer cell lines to identify multiple opportunities for drug repurposing: Primary screen for U-2 OS cells (AID 1347096);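 further: plate controls were DMSO wells for no effect and bortezomib positive control wells for full effect; nearly all actives have a fitted effect of over 50% in size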
How it was run: (§2)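 Cells (500-1,000/well) in growth media were settled 5 h at 37 degrees C, then given compounds for 48 h. Viability was read as CellTiter-Glo luminescence. Primary runs used MIPE at 11 points (0.78 nM-46 µM) and NPC at 8 points (0.59 nM-46 µM); follow-ups used 11 points.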

[6] = qHTS of pediatric cancer cell lines to identify multiple opportunities for drug repurposing: Primary screen for Saos-2 cells (AID 1347097); further: on the % scale 0 is the no-effect control and ±100 the full control effect; nearly all actives have a fitted effect of over 40% in size
How it was run: as §1

[7] = qHTS of pediatric cancer cell lines to identify multiple opportunities for drug repurposing: Primary screen for SK-N-SH cells (AID 1347098);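 further: DMSO served as neutral control and bortezomib at 2.3 µM as positive control; on the % scale 0 is the no-effect control and ±100 the full control effect; nearly all actives have a fitted effect of over 65% in size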
How it was run: (§3)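 Cells (500-1,000/well) rested 5 h, then received compounds for 48 h; metabolically active cells were measured by CellTiter-Glo luminescence. Final concentrations spanned up to 46 µM (MIPE, 11-point) or 0.59 nM-46 µM (NPC, 8-point) in primary screens, 11-point in follow-ups.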

[8] = qHTS of pediatric cancer cell lines to identify multiple opportunities for drug repurposing: Primary screen for NB1643 cells (AID 1347099);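 further: plate controls were DMSO neutral control for no effect and bortezomib positive control for full effect; nearly all actives have a fitted effect of over 50% in size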
How it was run: as §1

[9] = qHTS of pediatric cancer cell lines to identify multiple opportunities for drug repurposing: Primary screen for LAN-5 cells (AID 1347100);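 further: plate controls were DMSO neutral control for no effect and bortezomib positive control for full effect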
How it was run: as §2

[10] = qHTS of pediatric cancer cell lines to identify multiple opportunities for drug repurposing: Primary screen for BT-12 cells (AID 1347101);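 further: plate controls were DMSO for no effect and bortezomib positive control for full effect; nearly all actives have a fitted effect of over 25% in size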
How it was run: as §3

[11] = qHTS of pediatric cancer cell lines to identify multiple opportunities for drug repurposing: Primary screen for Rh18 cells (AID 1347102); further: on the % scale 0 is the no-effect control and ±100 the full control effect; nearly all actives have a fitted effect of over 65% in size
How it was run: as §2

[12] = qHTS of pediatric cancer cell lines to identify multiple opportunities for drug repurposing: Primary screen for OHS-50 cells (AID 1347103);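 further: plate controls were DMSO neutral control for no effect and bortezomib positive control for full effect; nearly all actives have a fitted effect of over 40% in size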
How it was run: as §3

[13] = qHTS of pediatric cancer cell lines to identify multiple opportunities for drug repurposing: Primary screen for RD cells (AID 1347104);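 further: plate controls were DMSO for no effect and bortezomib for full effect; nearly all actives have a fitted effect of over 55% in size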
How it was run: as §1

[14] = qHTS of pediatric cancer cell lines to identify multiple opportunities for drug repurposing: Primary screen for MG 63 (6-TG R) cells (AID 1347105); further: on the % scale 0 is the no-effect control and ±100 the full control effect; nearly all actives have a fitted effect of over 50% in size
How it was run: as §1

[15] = qHTS of pediatric cancer cell lines to identify multiple opportunities for drug repurposing: Primary screen for control Hh wild type fibroblast cells (AID 1347106);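 further: series mostly up to about 46 µM; on the % scale 0 is the no-effect control and ±100 the full control effect; a drop in luminescence marks cytotoxicity and a rise apparent proliferation; nearly all actives have a fitted effect of over 55% in size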
How it was run: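 Viability after 48 h compound treatment at 37C, 500-1,000 cells/well, read as ATP luminescence with CellTiter-Glo. Primary screens used 11-point (MIPE, 0.78 nM-46 µM) or 8-point (NPC, 0.59 nM-46 µM) final concentrations; follow-up screens used 11-point dilutions.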

[16] = qHTS of pediatric cancer cell lines to identify multiple opportunities for drug repurposing: Primary screen for Rh30 cells (AID 1347107); further: series mostly up to about 46 µM; on the % scale 0 is the no-effect control and ±100 the full control effect; nearly all actives have a fitted effect of over 75% in size
How it was run: as §2

[17] = qHTS of pediatric cancer cell lines to identify multiple opportunities for drug repurposing: Primary screen for Rh41 cells (AID 1347108);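 further: series mostly up to about 46 µM; luminescence drop marks cytotoxic hits; nearly all actives have a fitted effect of over 70% in size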
How it was run: as §1

CC1=NS(=O)(=O)c2cc(Cl)ccc2N1
inactive: Potency [1] | Potency [2] | Potency [3] | Potency [4] | Potency [5] | Potency [6] | Potency [7] | Potency [8] | Potency [9] | Potency [10] | Potency [11] | Potency [12] | Potency [13] | Potency [14] | outcome [15] | Potency [16] | Potency [17]

C[N+](C)(C)CCOC(N)=O
inactive: Potency [1] | Potency [2] | Potency [3] | Potency [4] | Potency [5] | Potency [6] | Potency [7] | Potency [8] | Potency [9] | Potency [10] | Potency [11] | Potency [12] | Potency [13] | Potency [14] | outcome [15] | Potency [16] | Potency [17]

CN(C)CCN(Cc1cccs1)c1ccccn1
inactive: Potency [1] | Potency [2] | Potency [3] | Potency [4] | Potency [5] | Potency [6] | Potency [7] | Potency [8] | Potency [9] | Potency [10] | Potency [11] | Potency [13] | Potency [14] | outcome [15] | Potency [16] | Potency [17]

Cc1cccc(C)c1NC(=O)C(C)N (centres undefined)
inactive: Potency [1] | Potency [2] | Potency [3] | Potency [4] | Potency [5] | Potency [6] | Potency [7] | Potency [8] | Potency [9] | Potency [10] | Potency [11] | Potency [12] | Potency [13] | Potency [14] | outcome [15] | Potency [16] | Potency [17]

C[C@H](CS)C(=O)N1CCC[C@H]1C(=O)O
inactive: Potency [1] | Potency [2] | Potency [3] | Potency [4] | Potency [5] | Potency [6] | Potency [7] | Potency [8] | Potency [9] | Potency [10] | Potency [11] | Potency [12] | Potency [13] | Potency [14] | outcome [15] | Potency [16] | Potency [17]

CCN(CC)CC(=O)Nc1c(C)cccc1C
inactive: Potency [1] | Potency [2] | Potency [3] | Potency [4] | Potency [5] | Potency [6] | Potency [7] | Potency [8] | Potency [9] | Potency [10] | Potency [11] | Potency [12] | Potency [13] | Potency [14] | outcome [15] | Potency [16] | Potency [17]

COc1ccc([C@@H]2Sc3ccccc3N(CCN(C)C)C(=O)[C@@H]2OC(C)=O)cc1
inactive: Potency [1] | Potency [2] | Potency [3] | Potency [4] | Potency [5] | Potency [6] | Potency [7] | Potency [8] | Potency [9] | Potency [10] | Potency [11] | Potency [12] | Potency [13] | Potency [14] | outcome [15] | Potency [16] | Potency [17]

CCCN1C[C@H](CSC)C[C@@H]2c3cccc4[nH]cc(c34)C[C@H]21
inactive: Potency [1] | Potency [2] | Potency [3] | Potency [4] | Potency [5] | Potency [6] | Potency [7] | Potency [8] | Potency [9] | Potency [10] | Potency [11] | Potency [13] | Potency [14] | outcome [15] | Potency [16] | Potency [17]

O=c1[nH]c(=O)n([C@H]2C[C@H](O)[C@@H](CO)O2)cc1Br
inactive: Potency [1] | Potency [2] | Potency [3] | Potency [4] | Potency [5] | Potency [6] | Potency [7] | Potency [8] | Potency [9] | Potency [10] | Potency [12] | Potency [13] | Potency [14] | outcome [15] | Potency [16] | Potency [17]

CC(C)NNC(=O)c1ccncc1
inactive: Potency [1] | Potency [2] | Potency [3] | Potency [4] | Potency [5] | Potency [6] | Potency [7] | Potency [8] | Potency [9] | Potency [10] | Potency [12] | Potency [13] | Potency [14] | outcome [15] | Potency [16] | Potency [17]

CN(C)[C@@H]1C(=O)C(C(N)=O)=C(O)[C@@]2(O)C(=O)C3=C(O)c4c(O)ccc(Cl)c4[C@@H](O)[C@H]3C[C@@H]12
inactive: Potency [1] | Potency [2] | Potency [3] | Potency [4] | Potency [5] | Potency [6] | Potency [7] | Potency [8] | Potency [9] | Potency [11] | Potency [12] | Potency [13] | Potency [14] | outcome [15] | Potency [16] | Potency [17]

CC[N+](C)(C)c1cccc(O)c1
inactive: Potency [1] | Potency [2] | Potency [3] | Potency [4] | Potency [5] | Potency [6] | Potency [7] | Potency [8] | Potency [9] | Potency [10] | Potency [12] | Potency [13] | Potency [14] | outcome [15] | Potency [16] | Potency [17]

O=C(O)CN(CCOCCOCCN(CC(=O)O)CC(=O)O)CC(=O)O
inactive: activity change, negative = cytotoxic [1] 8.27% [at 0.597 µM] | activity change, negative = cytotoxic [2] 0.435% [at 0.597 µM] | activity change, negative = cytotoxic [3] 13% [at 0.745 µM] | activity change, negative = cytotoxic [4] 21.8% [at 0.597 µM] | activity change, negative = cytotoxic [5] 10.9% [at 0.597 µM] | activity change, negative = cytotoxic [6] -2.21% [at 0.597 µM] | activity change, negative = cytotoxic [7] -13% [at 0.741 µM] | activity change, negative = cytotoxic [8] 28.6% [at 0.597 µM] | activity change, negative = cytotoxic [9] 27.7% [at 0.597 µM] | activity change, negative = cytotoxic [10] 8.07% [at 0.745 µM] | activity change, negative = cytotoxic [12] 12.9% [at 0.73 µM] | activity change, negative = cytotoxic [13] 10.3% [at 0.597 µM] | activity change, negative = cytotoxic [14] -8.72% [at 0.597 µM] | activity change, negative = cytotoxic [15] 5.93% [at 0.597 µM] | activity change, negative = cytotoxic [16] 25.4% [at 0.597 µM] | activity change, negative = cytotoxic [17] 18.7% [at 0.597 µM]

O=C(O)CCCCCCCC(=O)O
inactive: Potency [1] | Potency [2] | Potency [3] | Potency [4] | Potency [5] | Potency [6] | Potency [7] | Potency [8] | Potency [9] | Potency [10] | Potency [12] | Potency [13] | Potency [14] | outcome [15] | Potency [16] | Potency [17]

CC(=O)[C@@]1(O)CC[C@H]2[C@@H]3CCC4=CC(=O)CC[C@]4(C)[C@H]3CC[C@@]21C
inactive: Potency [1] | Potency [2] | Potency [3] | Potency [4] | Potency [5] | Potency [6] | Potency [7] | Potency [8] | Potency [9] | Potency [13] | Potency [14] | outcome [15] | Potency [16] | Potency [17]
